PubChem BioAssay AID1159580 (chemical genetic matrix, 2015)
Screen size: about 5,500 compounds; about 2,000 (36%) were called active. Not shown: some 18% with an inconclusive outcome. Cut-off read from the data, not from the text of the source: active = normalized growth mostly below about 0.91 (no sharp cut-off); inconclusive = no clear call, values can overlap the other calls; inactive = mostly above about 0.92. The list shows a part of the results.

Assay: chemical genetic growth profiling, strain panel (AID 1159580);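 note: tested at 20 µM; growth read once vehicle control cultures reached saturation at 30 °C; 1 = growth at the plate median or of vehicle wells; lower values mean less growth of the strain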
Conditions: growth OD

Measured: normalized growth

C=Cc1c2[nH]c(c1C)C=c1[nH]c(c(C)c1C=C)=CC1N=C(C=c3[nH]c(c(C)c3CCC(=O)O)=C2)C(CCC(=O)O)=C1C (configuration not stated)
inactive: S. cerevisiae deletion strains, locus YJR075W, strain HOC1, hits give low values 0.947 | S. cerevisiae deletion strains, locus YKL068W, hits give low values 1.06 | S. cerevisiae deletion strains, locus YKL160W, strain elf1, hits give low values 0.963 | S. cerevisiae deletion strains, locus YKL190W, strain CNB1, hits give low values 0.99 | S. cerevisiae deletion strains, locus YKR001C, strain vps1, hits give low values 0.953 | S. cerevisiae deletion strains, locus YKR026C, strain gcn3, hits give low values 1.06 | S. cerevisiae deletion strains, locus YKR091W, strain srl3, hits give low values 1 | S. cerevisiae deletion strains, locus YLL001W, strain dnm1, hits give low values 1.02 | S. cerevisiae deletion strains, locus YLL026W, hits give low values 1.02 | S. cerevisiae deletion strains, locus YLL041C, strain sdh2, hits give low values 1.02 | S. cerevisiae deletion strains, locus YLR027C, strain aat2, hits give low values 1 | S. cerevisiae deletion strains, locus YLR039C, strain RIC1, hits give low values 0.996 | S. cerevisiae deletion strains, locus YLR058C, strain SHM2, hits give low values 0.976 | S. cerevisiae deletion strains, locus YLR102C, strain apc9, hits give low values 0.992 | S. cerevisiae deletion strains, locus YLR113W, strain HOG1, hits give low values 1.05 | S. cerevisiae deletion strains, locus YLR221C, strain rsa3, hits give low values 0.975 | S. cerevisiae deletion strains, locus YLR258W, strain gsy2, hits give low values 1.02 | S. cerevisiae deletion strains, locus YLR262C, strain YPT6 (second series), hits give low values 1.07 | S. cerevisiae deletion strains, locus YLR262C, strain YPT6, hits give low values 0.976 | S. cerevisiae deletion strains, locus YLR268W, strain sec22, hits give low values 1.06 | S. cerevisiae deletion strains, locus YLR320W, strain mms22, hits give low values 0.996 | S. cerevisiae deletion strains, locus YLR330W, strain CHS5, hits give low values 0.99 | S. cerevisiae deletion strains, locus YLR342W, strain FKS1 (second series), hits give low values 0.993 | S. cerevisiae deletion strains, locus YLR342W, strain FKS1, hits give low values 1.03 | S. cerevisiae deletion strains, locus YLR357W, strain rsc2, hits give low values 1.05 | S. cerevisiae deletion strains, locus YLR370C, strain arc18, hits give low values 0.999 | S. cerevisiae deletion strains, locus YLR371W, strain rom2, hits give low values 0.949 | S. cerevisiae deletion strains, locus YLR384C, strain iki3, hits give low values 1.04 | S. cerevisiae deletion strains, locus YLR418C, strain cdc73, hits give low values 0.885 | S. cerevisiae deletion strains, locus YML016C, strain PPZ1, hits give low values 0.979 | S. cerevisiae deletion strains, locus YML032C, strain rad52, hits give low values 1.01 | S. cerevisiae deletion strains, locus YML120C, strain ndi1, hits give low values 1.01 | S. cerevisiae deletion strains, locus YML124C, strain tub3, hits give low values 0.987 | S. cerevisiae deletion strains, locus YMR058W, strain fet3, hits give low values 0.912 | S. cerevisiae deletion strains, locus YMR078C, strain ctf18, hits give low values 0.993 | S. cerevisiae deletion strains, locus YMR125W, strain sto1, hits give low values 1.06 | S. cerevisiae deletion strains, locus YMR129W, hits give low values 1.06 | S. cerevisiae deletion strains, locus YMR205C, strain PFK2, hits give low values 1.02 | S. cerevisiae deletion strains, locus YMR223W, strain ubp8, hits give low values 0.972 | S. cerevisiae deletion strains, locus YMR231W, strain pep5, hits give low values 1.02 | S. cerevisiae deletion strains, locus YMR263W, strain SAP30, hits give low values 0.982 | S. cerevisiae deletion strains, locus YMR307W, strain GAS1, hits give low values 0.909 | S. cerevisiae deletion strains, locus YNL067W, strain RPL9B, hits give low values 1 | S. cerevisiae deletion strains, locus YNL128W, strain TEP1, hits give low values 0.975 | S. cerevisiae deletion strains, locus YNL153C, strain GIM3, hits give low values 1 | S. cerevisiae deletion strains, locus YNL183C, strain NPR1, hits give low values 1.01 | S. cerevisiae deletion strains, locus YNL209W, strain ssb2, hits give low values 1.02 | S. cerevisiae deletion strains, locus YNL233W, strain BNI4, hits give low values 1.01 | S. cerevisiae deletion strains, locus YNL248C, strain rpa49, hits give low values 0.987 | S. cerevisiae deletion strains, locus YNL250W, strain rad50, hits give low values 1.02 | S. cerevisiae deletion strains, locus YNL271C, strain bni1, hits give low values 1.02 | S. cerevisiae deletion strains, locus YNL298W, strain CLA4, hits give low values 1 | S. cerevisiae deletion strains, locus YNL307C, strain MCK1, hits give low values 0.966 | S. cerevisiae deletion strains, locus YNL322C, strain KRE1 (second series), hits give low values 1.03 | S. cerevisiae deletion strains, locus YNL322C, strain KRE1, hits give low values 0.989 | S. cerevisiae deletion strains, locus YNR049C, strain mso1, hits give low values 1.01 | S. cerevisiae deletion strains, locus YNR052C, strain pop2, hits give low values 1 | S. cerevisiae deletion strains, locus YOL006C, strain TOP1, hits give low values 0.997 | S. cerevisiae deletion strains, locus YOL012C, strain htz1 0.933 | S. cerevisiae deletion strains, locus YOL147C, strain pex11, hits give low values 0.996 | S. cerevisiae deletion strains, locus YOR001W, strain rrp6, hits give low values 1.03 | S. cerevisiae deletion strains, locus YOR061W, strain CKA2, hits give low values 0.98 | S. cerevisiae deletion strains, locus YOR069W, strain VPS5, hits give low values 0.95 | S. cerevisiae deletion strains, locus YOR070C, strain gyp1, hits give low values 0.98 | S. cerevisiae deletion strains, locus YOR080W, strain dia2, hits give low values 1.01 | S. cerevisiae deletion strains, locus YOR083W, strain WHI5, hits give low values 0.951 | S. cerevisiae deletion strains, locus YOR106W, strain vam3, hits give low values 0.951 | S. cerevisiae deletion strains, locus YOR136W, strain idh2, hits give low values 0.982 | S. cerevisiae deletion strains, locus YOR144C, strain elg1, hits give low values 0.996 | S. cerevisiae deletion strains, locus YOR184W, strain ser1, hits give low values 0.964 | S. cerevisiae deletion strains, locus YOR231W, strain MKK1, hits give low values 1.05 | S. cerevisiae deletion strains, locus YOR265W, strain rbl2, hits give low values 1.01 | S. cerevisiae deletion strains, locus YOR270C, strain vph1, hits give low values 0.874 | S. cerevisiae deletion strains, locus YOR290C, strain snf2, hits give low values 0.997 | S. cerevisiae deletion strains, locus YOR316C, strain cot1, hits give low values 0.99 | S. cerevisiae deletion strains, locus YPL051W, strain arl3, hits give low values 0.949 | S. cerevisiae deletion strains, locus YPL055C, strain LGE1, hits give low values 0.903 | S. cerevisiae deletion strains, locus YPL078C, strain atp4, hits give low values 0.984 | S. cerevisiae deletion strains, locus YPL106C, strain sse1, hits give low values 0.982 | S. cerevisiae deletion strains, locus YPL240C, strain hsp82, hits give low values 0.994 | S. cerevisiae deletion strains, locus YPL241C, strain CIN2, hits give low values 0.994 | S. cerevisiae deletion strains, locus YPL256C, strain CLN2, hits give low values 1.1 | S. cerevisiae deletion strains, locus YPR119W, strain clb2, hits give low values 0.994 | S. cerevisiae deletion strains, locus YPR141C, strain kar3, hits give low values 1.01 | S. cerevisiae deletion strains, locus YPR163C, strain tif3, hits give low values 1 | S. cerevisiae deletion strains, locus YPR167C, strain met16, hits give low values 1 | S. cerevisiae deletion strains, strain wtn01, hits give low values 0.996 | S. cerevisiae strains, strain wild type, hits give low values 0.972
active: S. cerevisiae deletion strains, locus YKL009W, strain mrt4, hits give low values 0.791 | S. cerevisiae deletion strains, locus YKL085W, strain MDH1 (second series), hits give low values 1.19 [resistant] | S. cerevisiae deletion strains, locus YKL085W, strain MDH1, hits give low values 1.19 [resistant] | S. cerevisiae deletion strains, locus YNL071W, strain lat1, hits give low values 0.881
